Source: the supplement of paper PMC11732987, “Enantioselective OTUD7B fragment discovery through chemoproteomics screening and high-throughput optimisation” (Communications Chemistry, 2025)
Unmarked numbers belong to inactive results.

Experiments:
Experiment in all cases: log2 ratio of Biotin-Ahx-Ub-VS probe labelling (fragment/DMSO); higher = less target engagement (more negative = stronger competition), active = hit call of the paper (q ≤ 0.05, log2 ratio ≤ -1)
Settings in all cases: compound concentration: 200 uM; treatment time: 3 h
USP34 = USP34 (UniProt Q70CQ2)
USP34, sequence (Q70CQ2 whole entry, the tested form may be a part): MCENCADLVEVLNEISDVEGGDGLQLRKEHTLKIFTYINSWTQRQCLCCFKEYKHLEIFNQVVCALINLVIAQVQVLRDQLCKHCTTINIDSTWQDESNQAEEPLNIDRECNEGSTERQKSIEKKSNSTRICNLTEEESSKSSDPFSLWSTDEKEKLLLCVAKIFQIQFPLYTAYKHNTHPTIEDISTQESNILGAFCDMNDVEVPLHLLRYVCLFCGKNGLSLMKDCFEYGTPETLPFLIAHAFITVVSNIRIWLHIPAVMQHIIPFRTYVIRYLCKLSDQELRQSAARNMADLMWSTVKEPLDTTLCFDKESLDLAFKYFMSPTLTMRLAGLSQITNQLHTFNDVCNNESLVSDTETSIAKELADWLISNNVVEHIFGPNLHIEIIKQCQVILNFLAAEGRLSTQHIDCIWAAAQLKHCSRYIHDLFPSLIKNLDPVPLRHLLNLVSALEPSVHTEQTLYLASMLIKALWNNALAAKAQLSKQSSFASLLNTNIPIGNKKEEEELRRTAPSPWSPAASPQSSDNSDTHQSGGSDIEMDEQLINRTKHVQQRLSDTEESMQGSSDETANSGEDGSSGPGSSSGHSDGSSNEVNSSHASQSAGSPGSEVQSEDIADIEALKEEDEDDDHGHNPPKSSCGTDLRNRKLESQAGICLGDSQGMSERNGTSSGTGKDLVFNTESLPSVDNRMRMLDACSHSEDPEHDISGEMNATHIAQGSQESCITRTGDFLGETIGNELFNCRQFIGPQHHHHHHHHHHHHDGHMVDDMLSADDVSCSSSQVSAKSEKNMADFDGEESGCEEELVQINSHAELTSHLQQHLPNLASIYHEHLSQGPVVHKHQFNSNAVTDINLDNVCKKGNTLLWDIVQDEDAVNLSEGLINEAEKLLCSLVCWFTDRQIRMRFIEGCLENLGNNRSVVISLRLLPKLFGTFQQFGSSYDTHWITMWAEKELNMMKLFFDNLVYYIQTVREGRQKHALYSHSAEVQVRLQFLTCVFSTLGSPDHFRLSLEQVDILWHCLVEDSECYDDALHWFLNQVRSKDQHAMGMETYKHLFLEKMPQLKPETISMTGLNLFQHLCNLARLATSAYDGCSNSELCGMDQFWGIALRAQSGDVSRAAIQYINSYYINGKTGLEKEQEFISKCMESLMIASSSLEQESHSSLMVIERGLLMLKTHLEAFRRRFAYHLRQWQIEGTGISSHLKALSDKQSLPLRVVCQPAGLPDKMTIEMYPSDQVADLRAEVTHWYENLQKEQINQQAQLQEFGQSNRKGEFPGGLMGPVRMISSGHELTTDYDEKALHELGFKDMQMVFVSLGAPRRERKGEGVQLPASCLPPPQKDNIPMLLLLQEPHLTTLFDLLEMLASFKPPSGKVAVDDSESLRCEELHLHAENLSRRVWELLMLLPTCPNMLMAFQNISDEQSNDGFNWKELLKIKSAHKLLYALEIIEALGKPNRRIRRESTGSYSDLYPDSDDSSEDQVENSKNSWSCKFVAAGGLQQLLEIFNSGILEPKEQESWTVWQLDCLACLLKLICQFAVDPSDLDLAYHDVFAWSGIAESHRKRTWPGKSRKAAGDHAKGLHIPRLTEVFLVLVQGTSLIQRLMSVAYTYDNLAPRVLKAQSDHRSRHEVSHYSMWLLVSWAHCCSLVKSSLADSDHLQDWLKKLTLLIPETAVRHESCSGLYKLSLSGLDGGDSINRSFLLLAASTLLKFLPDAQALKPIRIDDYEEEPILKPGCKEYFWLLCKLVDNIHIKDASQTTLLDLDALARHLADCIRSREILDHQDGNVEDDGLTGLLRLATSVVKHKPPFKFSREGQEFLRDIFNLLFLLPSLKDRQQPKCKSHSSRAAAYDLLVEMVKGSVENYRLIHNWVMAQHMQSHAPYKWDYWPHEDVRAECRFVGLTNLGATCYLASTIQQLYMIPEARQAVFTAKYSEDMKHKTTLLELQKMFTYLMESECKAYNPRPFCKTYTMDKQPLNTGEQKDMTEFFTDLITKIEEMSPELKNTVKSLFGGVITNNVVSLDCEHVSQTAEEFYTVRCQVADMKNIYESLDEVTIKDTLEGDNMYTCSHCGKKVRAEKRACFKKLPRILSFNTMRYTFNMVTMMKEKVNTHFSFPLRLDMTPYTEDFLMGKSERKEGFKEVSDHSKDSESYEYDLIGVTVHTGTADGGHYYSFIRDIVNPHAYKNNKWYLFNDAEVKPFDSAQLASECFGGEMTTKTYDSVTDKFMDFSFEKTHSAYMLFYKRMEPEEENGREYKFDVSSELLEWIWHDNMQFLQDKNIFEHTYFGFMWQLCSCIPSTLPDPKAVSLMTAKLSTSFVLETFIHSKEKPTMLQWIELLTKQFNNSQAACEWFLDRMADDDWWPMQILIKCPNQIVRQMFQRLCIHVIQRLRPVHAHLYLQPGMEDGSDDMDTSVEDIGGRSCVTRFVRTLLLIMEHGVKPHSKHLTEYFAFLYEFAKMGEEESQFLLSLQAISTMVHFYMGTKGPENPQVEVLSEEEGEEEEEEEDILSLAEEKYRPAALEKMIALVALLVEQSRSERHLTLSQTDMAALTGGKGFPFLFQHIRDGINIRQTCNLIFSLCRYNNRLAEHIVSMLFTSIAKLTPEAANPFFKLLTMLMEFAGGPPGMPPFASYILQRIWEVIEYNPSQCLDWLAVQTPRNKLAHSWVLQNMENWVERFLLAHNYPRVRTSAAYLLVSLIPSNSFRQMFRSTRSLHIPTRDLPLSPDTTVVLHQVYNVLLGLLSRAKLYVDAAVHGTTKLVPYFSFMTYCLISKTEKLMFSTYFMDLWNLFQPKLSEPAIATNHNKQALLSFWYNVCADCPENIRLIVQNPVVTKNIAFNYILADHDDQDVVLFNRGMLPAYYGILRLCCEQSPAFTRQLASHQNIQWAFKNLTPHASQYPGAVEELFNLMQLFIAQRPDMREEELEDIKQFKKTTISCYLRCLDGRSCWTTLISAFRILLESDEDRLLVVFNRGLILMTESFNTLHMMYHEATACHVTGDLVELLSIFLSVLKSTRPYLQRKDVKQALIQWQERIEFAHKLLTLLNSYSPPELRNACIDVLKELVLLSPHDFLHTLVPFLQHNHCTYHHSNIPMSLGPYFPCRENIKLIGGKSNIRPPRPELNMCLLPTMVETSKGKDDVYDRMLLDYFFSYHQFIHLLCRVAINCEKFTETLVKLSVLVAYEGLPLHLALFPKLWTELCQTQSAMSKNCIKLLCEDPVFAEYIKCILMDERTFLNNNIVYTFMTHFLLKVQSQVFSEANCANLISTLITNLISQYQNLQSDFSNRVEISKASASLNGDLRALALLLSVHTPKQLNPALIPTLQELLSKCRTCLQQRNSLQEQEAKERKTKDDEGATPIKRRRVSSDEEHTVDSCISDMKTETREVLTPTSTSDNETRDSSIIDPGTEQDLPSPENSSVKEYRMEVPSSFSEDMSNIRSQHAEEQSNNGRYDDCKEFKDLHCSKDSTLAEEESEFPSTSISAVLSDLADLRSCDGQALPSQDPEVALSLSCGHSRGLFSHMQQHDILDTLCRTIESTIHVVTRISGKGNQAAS
Summary of the method: (§1)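 Fragment (200 µM) or vehicle was incubated for 3 h with triplicate HEK293T lysate samples of 495 µg, which were then treated with Biotin-Ahx-Ub-VS at 0.5 µM final for 1 h. Labelled DUBs were enriched on NeutrAvidin, digested with LysC and trypsin, and analysed by diaPASEF LC-MS/MS. Values are average log2 fragment/vehicle ratios from an unpaired t-test on global-median-normalised Spectronaut label-free quantities, using proteins with ≥2 unique peptides.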

USP36 = biological target: T1, USP36 (UniProt Q9P275)
T1 sequence (whole entry): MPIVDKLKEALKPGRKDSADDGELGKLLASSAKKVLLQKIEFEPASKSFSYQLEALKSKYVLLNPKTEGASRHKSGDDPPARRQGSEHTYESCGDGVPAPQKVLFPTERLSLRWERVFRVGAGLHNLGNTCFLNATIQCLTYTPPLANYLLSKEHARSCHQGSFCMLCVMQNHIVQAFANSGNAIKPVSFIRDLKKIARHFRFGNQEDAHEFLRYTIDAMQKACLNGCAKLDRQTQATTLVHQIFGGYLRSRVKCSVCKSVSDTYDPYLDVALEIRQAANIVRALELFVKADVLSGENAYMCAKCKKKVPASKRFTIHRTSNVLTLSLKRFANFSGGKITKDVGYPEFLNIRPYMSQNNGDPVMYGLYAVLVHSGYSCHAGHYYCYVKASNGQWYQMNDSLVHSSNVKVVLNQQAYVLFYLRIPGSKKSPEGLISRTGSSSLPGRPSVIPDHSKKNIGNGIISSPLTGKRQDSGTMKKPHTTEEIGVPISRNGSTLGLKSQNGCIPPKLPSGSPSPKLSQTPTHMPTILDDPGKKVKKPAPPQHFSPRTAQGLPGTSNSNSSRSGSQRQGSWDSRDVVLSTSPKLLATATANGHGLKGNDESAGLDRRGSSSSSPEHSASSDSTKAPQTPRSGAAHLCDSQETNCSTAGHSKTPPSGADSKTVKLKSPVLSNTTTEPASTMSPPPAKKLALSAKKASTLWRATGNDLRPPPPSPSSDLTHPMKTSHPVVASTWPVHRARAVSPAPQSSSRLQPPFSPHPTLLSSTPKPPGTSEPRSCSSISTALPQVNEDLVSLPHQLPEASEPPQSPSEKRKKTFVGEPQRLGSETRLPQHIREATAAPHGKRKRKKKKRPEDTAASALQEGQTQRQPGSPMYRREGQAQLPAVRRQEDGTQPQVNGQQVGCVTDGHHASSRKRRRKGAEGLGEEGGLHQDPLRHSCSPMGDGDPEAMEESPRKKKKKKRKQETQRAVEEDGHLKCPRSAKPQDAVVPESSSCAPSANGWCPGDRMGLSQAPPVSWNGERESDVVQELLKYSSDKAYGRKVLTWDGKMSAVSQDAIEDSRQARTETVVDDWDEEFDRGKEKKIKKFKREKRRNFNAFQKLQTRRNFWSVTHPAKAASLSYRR
Summary of the method: as §1

USP38 = biological target: T2, USP38 (UniProt Q8NB14)
T2 sequence (whole entry): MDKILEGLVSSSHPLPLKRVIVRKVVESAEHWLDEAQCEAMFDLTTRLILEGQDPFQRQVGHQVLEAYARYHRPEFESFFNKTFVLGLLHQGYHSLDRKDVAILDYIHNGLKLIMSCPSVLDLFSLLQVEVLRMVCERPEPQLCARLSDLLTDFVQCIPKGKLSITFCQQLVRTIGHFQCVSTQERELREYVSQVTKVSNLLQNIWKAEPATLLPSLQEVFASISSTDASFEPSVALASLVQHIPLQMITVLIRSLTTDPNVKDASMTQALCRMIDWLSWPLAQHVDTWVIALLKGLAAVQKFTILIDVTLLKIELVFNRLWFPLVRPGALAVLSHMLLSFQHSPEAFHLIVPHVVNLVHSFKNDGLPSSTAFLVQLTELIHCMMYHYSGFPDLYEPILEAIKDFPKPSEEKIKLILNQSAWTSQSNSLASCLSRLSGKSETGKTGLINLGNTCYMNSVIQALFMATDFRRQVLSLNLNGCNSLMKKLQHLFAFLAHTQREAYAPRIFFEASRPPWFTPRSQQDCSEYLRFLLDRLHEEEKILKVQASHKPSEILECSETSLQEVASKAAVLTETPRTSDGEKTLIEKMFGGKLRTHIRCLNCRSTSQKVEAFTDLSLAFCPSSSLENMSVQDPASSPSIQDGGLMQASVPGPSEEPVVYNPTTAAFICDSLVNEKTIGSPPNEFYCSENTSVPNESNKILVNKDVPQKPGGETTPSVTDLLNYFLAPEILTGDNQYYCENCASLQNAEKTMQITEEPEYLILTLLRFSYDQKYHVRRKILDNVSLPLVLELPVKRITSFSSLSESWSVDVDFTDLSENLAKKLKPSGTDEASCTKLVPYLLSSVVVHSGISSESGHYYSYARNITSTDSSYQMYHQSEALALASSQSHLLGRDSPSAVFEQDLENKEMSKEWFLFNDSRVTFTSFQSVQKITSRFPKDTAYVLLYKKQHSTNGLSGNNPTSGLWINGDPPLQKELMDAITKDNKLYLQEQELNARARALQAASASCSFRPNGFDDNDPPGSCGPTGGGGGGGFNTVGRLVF
Summary of the method: as §1

USP39 = biological target: T3, USP39 (UniProt Q53GS9)
T3 sequence (whole entry): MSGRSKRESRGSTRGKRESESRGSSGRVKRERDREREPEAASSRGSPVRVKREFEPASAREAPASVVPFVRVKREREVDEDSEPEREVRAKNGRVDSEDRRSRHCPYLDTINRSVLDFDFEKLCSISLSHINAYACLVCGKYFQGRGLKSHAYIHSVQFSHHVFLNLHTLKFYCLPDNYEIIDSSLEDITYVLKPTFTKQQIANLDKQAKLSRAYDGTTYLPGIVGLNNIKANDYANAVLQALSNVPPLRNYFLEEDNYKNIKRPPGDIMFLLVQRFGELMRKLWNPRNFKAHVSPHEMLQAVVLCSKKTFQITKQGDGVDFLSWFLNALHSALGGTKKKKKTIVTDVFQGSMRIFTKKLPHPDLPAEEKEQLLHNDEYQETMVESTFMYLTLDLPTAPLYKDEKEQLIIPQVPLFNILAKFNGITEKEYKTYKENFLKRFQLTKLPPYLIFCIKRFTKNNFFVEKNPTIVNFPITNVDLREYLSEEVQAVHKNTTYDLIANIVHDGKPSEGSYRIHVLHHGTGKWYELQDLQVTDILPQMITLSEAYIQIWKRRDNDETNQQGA
Summary of the method: as §1

USP4 = biological target: T4, USP4 (UniProt Q13107)
T4 sequence (whole entry): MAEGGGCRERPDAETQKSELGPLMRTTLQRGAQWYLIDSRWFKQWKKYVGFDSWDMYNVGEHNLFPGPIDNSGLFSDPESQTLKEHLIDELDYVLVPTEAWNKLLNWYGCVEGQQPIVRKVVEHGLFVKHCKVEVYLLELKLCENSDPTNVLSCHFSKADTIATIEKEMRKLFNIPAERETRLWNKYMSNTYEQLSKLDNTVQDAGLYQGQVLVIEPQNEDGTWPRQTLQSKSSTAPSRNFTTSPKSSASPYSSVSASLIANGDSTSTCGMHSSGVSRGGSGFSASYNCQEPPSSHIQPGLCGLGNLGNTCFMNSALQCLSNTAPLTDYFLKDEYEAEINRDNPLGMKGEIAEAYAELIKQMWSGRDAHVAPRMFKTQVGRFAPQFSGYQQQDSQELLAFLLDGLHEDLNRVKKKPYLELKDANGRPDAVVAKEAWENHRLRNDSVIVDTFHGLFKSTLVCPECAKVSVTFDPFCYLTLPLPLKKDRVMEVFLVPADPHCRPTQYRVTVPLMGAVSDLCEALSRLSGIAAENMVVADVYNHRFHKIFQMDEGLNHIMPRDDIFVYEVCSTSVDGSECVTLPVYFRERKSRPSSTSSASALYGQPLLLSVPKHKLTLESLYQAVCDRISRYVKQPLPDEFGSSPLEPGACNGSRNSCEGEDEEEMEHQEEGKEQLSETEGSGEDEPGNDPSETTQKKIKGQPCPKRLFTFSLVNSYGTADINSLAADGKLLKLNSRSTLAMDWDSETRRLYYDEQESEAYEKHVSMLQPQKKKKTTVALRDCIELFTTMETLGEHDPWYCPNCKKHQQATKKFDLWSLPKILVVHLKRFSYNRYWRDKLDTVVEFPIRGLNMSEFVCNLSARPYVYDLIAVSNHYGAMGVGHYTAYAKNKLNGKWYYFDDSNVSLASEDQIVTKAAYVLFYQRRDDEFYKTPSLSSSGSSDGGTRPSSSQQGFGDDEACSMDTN
Summary of the method: as §1

O=C(CCl)N1CCc2[nH]c3ccccc3c2C1
log2 ratio of Biotin-Ahx-Ub-VS probe labelling (USP34): -0.571
log2 ratio of Biotin-Ahx-Ub-VS probe labelling (USP36): 0.0133
log2 ratio of Biotin-Ahx-Ub-VS probe labelling (USP38): -0.674
log2 ratio of Biotin-Ahx-Ub-VS probe labelling (USP39): 5.6e-06
log2 ratio of Biotin-Ahx-Ub-VS probe labelling (USP4): -1.51 (active)
